# Source: the supplement of paper PMC9694430
# Tested on: LOC_OS02G07810-cb001
# Assay: thermal shift delta Tm vs DMSO control; higher = stronger stabilization (binding)
# Conditions: 12.5 µM; protein concentration 2 µM
# In short: (§1)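 Compounds dissolved in DMSO were added to purified rice kinase domain constructs, which had been expressed in E. coli, for differential scanning fluorimetry. Each well held 19.5 μl of 2 μM kinase in 100 mM potassium phosphate pH 7.5, 150 mM NaCl, 10% glycerol and 5 × SYPRO Orange. Fluorescence was followed from 25°C to 95°C at a rate of 0.05°C/s. Shifts in Boltzmann-fitted melting temperature are triplicate means relative to DMSO-only protein.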
row,SMILES,thermal shift delta Tm [°C]
1,C[C@@H](N)[C@H]1CC[C@H](C(=O)Nc2ccncc2)CC1,0.9
2,COc1cc(N2CCC(N(C)C)CC2)ccc1Nc1ncc(Cl)c(Nc2ccccc2P(C)(C)=O)n1,0.65
3,"CCCS(=O)(=O)Nc1ccc(F)c(C(=O)c2c[nH]c3ncc(-c4ccc(Cl)cc4)cc23)c1F [Vemurafenib (PLX4032, RG7204)]",2.03
4,CO[C@H]1C[C@@H]2CC[C@@H](C)[C@@](O)(O2)C(=O)C(=O)N2CCCC[C@H]2C(=O)O[C@H]([C@H](C)C[C@@H]2CC[C@@H](OCCO)[C@H](OC)C2)CC(=O)[C@H](C)/C=C(\C)[C@@H](O)[C@@H](OC)C(=O)[C@H](C)C[C@H](C)/C=C/C=C/C=C/1C [Everolimus (RAD001)],0.75
5,COc1ccc(S(=O)(=O)N(CCO)c2ccccc2CN(C)C/C=C/c2ccc(Cl)cc2)cc1 [KN-93 Phosphate],0.44
6,CN(C[C@@H]1COCCO1)S(=O)(=O)Nc1ccc2ccc3ncc(-c4cnn(C)c4)cc3c(=O)c2c1,1.23
7,COc1ccc(CCNCc2ccc(OCc3ccc(Cl)nc3)c(OC)c2)cc1OC,0.28
8,Clc1ccc(C2(c3ccc(-c4cn[nH]c4)cc3)CCNCC2)cc1,1.21
9,CN(C)Cc1cccc(N/C(=C2\C(=O)Nc3cc(C(N)=O)ccc32)c2ccccc2)c1,0.75
10,"CC[C@H](CO)Nc1nc(NCc2ccccc2)c2ncn(C(C)C)c2n1 [Roscovitine (Seliciclib,CYC202)]",0.93
11,Cc1cc(Nc2cc(N3CCN(C)CC3)nc(/C=C/c3ccccc3)n2)n[nH]1,0.72

# Tested on: LOC_OS02G08530-cb003
# Assay: as above
# Conditions: 12.5 µM; protein concentration 2 µM
# In short: as §1
row,SMILES,thermal shift delta Tm [°C]
1,CCOc1cc2ncc(C#N)c(Nc3ccc(OCc4ccccn4)c(Cl)c3)c2cc1NC(=O)/C=C/CN(C)C [Neratinib (HKI-272)],1
2,COc1cc2nccc(Oc3ccc(NC(=O)Nc4cc(C)on4)c(Cl)c3)c2cc1OC [Tivozanib (AV-951)],1.02
3,O=C1NC(=O)C(c2ccccc2[N+](=O)[O-])=C1Nc1ccc(O)c(Cl)c1,1.16
4,Cc1c(C(=O)N2CCOc3ccc(-c4ccc(N)nc4)cc3C2)ccc(S(C)(=O)=O)c1F,0.91
5,Cn1nccc1Nc1nccc(-c2ccn([C@H](CO)c3ccc(Cl)c(F)c3)c(=O)c2)n1,0.98
6,COc1cc2c(N3CCN(C(=O)Nc4ccc(OC(C)C)cc4)CC3)ncnc2cc1OCCCN1CCCCC1 [Tandutinib (MLN518)],0.33
7,C[C@@H]1COCCN1c1cc(=O)n2c(n1)N(Cc1cncc(Cl)c1)[C@H](C(F)(F)F)CC2,0.7
8,COc1ccc(F)c(F)c1C(=O)c1cnc(NC2CCN(S(C)(=O)=O)CC2)nc1N,0.57
9,O=C(NCc1ccccc1)c1csc(Nc2ccncn2)n1 [Thiazovivin],0.69
10,CCN(CC)CCCCNc1ncc2cc(-c3cc(OC)cc(OC)c3)c(NC(=O)NC(C)(C)C)nc2n1,0.6
11,O=c1cc(N2CCOCC2)oc2c(-c3ccc4c(c3)OCCO4)csc12,0.62
12,Nc1ccc(C(=O)Nc2cccc(-c3nc(N4CCOCC4)c4oc5ncccc5c4n3)c2)cn1,1.1
13,O=C(NC[C@H](O)CO)c1ccncc1Nc1ccc(I)cc1F,0.65
14,CCOc1cc2ncc(C#N)c(Nc3ccc(F)c(Cl)c3)c2cc1NC(=O)/C=C/CN(C)C [Pelitinib (EKB-569)],0.59
15,COc1cc2ncnc(Nc3ccc(Cl)cc3F)c2cc1OC,1.3
16,"Cc1cc(Nc2ncnc3ccc(NC4=NC(C)(C)CO4)cc23)ccc1Oc1ccn2ncnc2c1 [Irbinitinib (ARRY-380, ONT-380)]",0.22
17,CC1(C)CNc2cc(NC(=O)c3cccnc3NCc3ccncc3)ccc21 [Motesanib Diphosphate (AMG-706)],0.61
18,COC(=O)Nc1ccc(-c2nc(N3CCOCC3)c3cnn(C4CCN(C(=O)OC)CC4)c3n2)cc1,0.58
19,COc1cc(C(=O)N2CCC(N3CCN(C)CC3)CC2)ccc1Nc1ncc2c(n1)N(C)c1ccccc1C(=O)N2C,1.92
20,C=C(C)[C@@H]1CC[C@]2(C)CC[C@]3(C)[C@H](CC[C@@H]4[C@@]5(C)CC[C@H](O)C(C)(C)[C@@H]5CC[C@]43C)[C@@H]12 [Lupeol],0.21
21,Oc1cccc(-c2nc(N3CCOCC3)c3oc4ncccc4c3n2)c1,0.91
22,CCn1c(N)c(C(=O)NC)c(=O)c2ccc(C#CC(C)(O)COC)nc21 (centres undefined),1.25
23,CCOc1cc(C(=O)N2CCC(N3CCN(C)CC3)CC2)ccc1Nc1ncc2c(n1)N(C1CCCC1)c1ccccc1C(=O)N2C,0.54
